# Source: PubChem (National Center for Advancing Translational Sciences (NCATS))
# DT40 TDP1 CPT – qHTS for Inhibitors of human tyrosyl-DNA phosphodiesterase 1 (TDP1): qHTS in cells in presence of CPT; chicken DT40 Tdp1-/-;hTDP1 cells + 20 nM CPT, ATP luminescence, 48 h; Potency, µM (highest dose often 46.2 µM), inactives show top-dose activity change, negative = growth inhibition, most hits filed as inhibitors; hit rate 12% among 420,000; AID 686979, 2013; also: nearly all actives have a fitted effect of over 55% in size
#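 Chicken DT40 Tdp1-/- cells stably complemented with human TDP1 were seeded at 400 cells/well in medium containing 20 nM camptothecin, exposed to pin-transferred compounds, and grown at 37 °C for at least 48 hr. Viability was read as ATP luminescence.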
# DT40 TDP1 no CPT – qHTS for Inhibitors of human tyrosyl-DNA phosphodiesterase 1 (TDP1): qHTS in cells in absence of CPT; DT40 Tdp1-/- hTDP1 cells, no CPT, ATP luminescence, 48 h; AID 686978, 2013; hit rate 15% among 420,000; Potency, µM (highest dose often 46.2 µM), inactives show at the highest dose activity change, negative = growth inhibition, usual class: inhibitors; also: nearly all actives have a fitted effect of over 55% in size
#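 Growth kinetics read by CellTiter-Glo luminescence after ≥48 hr at 37 °C. Cells: DT40 Tdp1-/- stably carrying human TDP1, 400 per well, compound exposure in the absence of CPT (DMSO vehicle).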
# HT1080 IDH1KD tx – qHTS for induction of synthetic lethality in tumor cells producing 2HG: qHTS for the HT-1080-IDH1KD cell line. HT-1080 IDH1 knockdown viability, ATP luminescence, 48 h. Potency, µM (doses to about 46.1 µM), for inactives: top-dose activity, negative = toxicity, actives largely listed as cytotoxic. hit rate 2% among 360,000. AID 686971, 2013;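 also: 0% = DMSO wells and -100% = cell-free medium wells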
#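 IDH1KD HT-1080 cells, 750/well, RPMI + 5% FBS; compound pinned after 2 h settling; 48 h, 37 °C; CellTiter-Glo luminescence; % activity normalised to DMSO and no-cell wells; curves fitted, classed by r2 and efficacy.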
# KB-3-1 tox – qHTS assay for MDR1-selective chemotherapeutics: Primary screen using the parental adenocarcinoma cell KB-3-1. AID 1347075, 2019. hit rate 1.4% among 400,000. Potency, µM (series often up to 46.1 µM), actives largely listed as cytotoxic. KB-3-1 viability, CellTiter-Glo ATP luminescence, 72 h; also: nearly all actives have a fitted effect of over 60% in size
#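 KB-3-1 cells, DMEM (no phenol red) + 10% FBS; compound by pin transfer, 72 h, 37 °C. Readout: CellTiter-Glo luminescence after 10 min. Data normalized, curve-fitted.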
# KB-V1 MDR tox – qHTS assay for MDR1-selective chemotherapeutics: Primary screen using the drug-selected MDR subline cells KB-V1; KB-V1 MDR cells viability, CellTiter-Glo, 72 h; Potency, µM (highest dose often 46.1 µM), hits mostly cytotoxic; hit rate 3.4% among 400,000; also: nearly all actives have a fitted effect of over 60% in size
#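 Readout: CellTiter-Glo luminescence, 10 min after addition. Cells: KB-V1 MDR subline, 72 h at 37 degrees C with compound. Analysis: corrected, normalized data fitted to concentration-effect curves.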
# HT1080-NT tox – qHTS for induction of synthetic lethality in tumor cells producing 2HG: qHTS for the HT-1080-NT fibrosarcoma cell line; HT-1080-NT fibrosarcoma viability, CellTiter-Glo ATP luminescence, 48 h; Potency, µM (highest dose often 46.1 µM), for the others: at the highest dose activity, negative = less viability, actives largely listed as cytotoxic; hit rate 1.6% among 360,000; AID 686970, 2013;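 also: NT is the 2HG producing partner of a matched IDH1 knockdown line; 0% = DMSO-treated cells and -100% = media-only wells without cells; nearly all actives have a fitted effect of over 55% in size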
#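 Viability of the 2HG-overproducing fibrosarcoma line after 48 hours of compound exposure at 37 degrees C was determined by luminescence with CellTiter-Glo, and concentration-effect curves were then fitted and categorized.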
# Active calls of the source: *; i = inactive; ? = inconclusive; · = not tested or not shown; ! = a repeat was not active; [ ] = remark or other dose. A selection: hits, their analogues and other compounds. The true share with any hit is near 19%. Calls follow the shape of the dose curve; as a rule, active = well fitted curve in the direction sought with a large enough effect; inconclusive = small, poorly fitted or top-dose-only effect, or another doubt; inactive = no such curve, though single readings can be large; an effect the other way counts as inactive or inconclusive. Unless noted, % is scaled to controls: 0 for no effect and ±100 for the full control effect; potency is read from the fitted curve at half-maximal effect.
SMILES,DT40 TDP1 CPT,DT40 TDP1 no CPT,HT1080 IDH1KD tx,KB-3-1 tox,KB-V1 MDR tox,HT1080-NT tox
O=C(N/N=C/c1ccc(O)c(O)c1O)/C(=C/c1ccc([N+](=O)[O-])cc1)NC(=O)c1ccccc1,4.6µM*,5.8µM*,15µM*,i,i,?
COc1ccc(S(=O)(=O)NCc2ccccn2)cc1NC(=O)c1ccc(Cl)cc1,?,16µM*,?,?,?,?
O=C(Nc1ccccc1)Nc1ccccc1,18µM*!,?,-5%,?,i,-5%
CC1/C(=N/O)CC(c2ccccc2)NC1c1ccccc1 (stereo unspecified),?,?,-3%,i,i,-6%
O=C(NCCCN1CCOCC1)c1ccc(S(=O)(=O)Nc2cccc(C(F)(F)F)c2)cc1,-23%,?,-11%,i,i,-15%
COc1ccc(N2CCN(C(CNC(=O)c3cccc(OC)c3)c3cccnc3)CC2)cc1 (stereo unspecified),?,?,·,i,?,·
COc1ccc(-n2sc3ccccc3c2=O)cc1,3.7µM*,2.9µM*,?,?,?,?
CCn1c(=O)cc(OCC(=O)NCc2ccc(F)cc2Cl)c2ccccc21,?,23µM*,·,i,?,·
CN(C)S(=O)(=O)c1ccc2c(c1)C(=NO)c1cc(S(=O)(=O)N(C)C)ccc1-2,?,8.2µM*,-22%,i,i,-20%
CCOC(=O)C1CCN(C(=O)c2ccc(OCC(=O)Nc3ccc(OCC)cc3)c(OC)c2)CC1,21µM*,16µM*,-11%,i,i,-12%
COCCn1c(=N)c(C(=O)NCC2CCCO2)cc2c(=O)n3ccccc3nc21 (stereo unspecified),4%,-9%,·,i,?,·
C[C@@H]1CN([C@@H](C)CO)C(=O)c2cccc(NC(=O)Nc3ccc4c(c3)OCO4)c2O[C@H]1CN(C)S(=O)(=O)c1cn(C)cn1,?,?,6%,i,?,1%
C=CCOc1cccc(/C=N/NC(=O)CN(c2cc(Cl)ccc2OC)S(=O)(=O)c2ccc(C)c([N+](=O)[O-])c2)c1,?,16µM*,-13%,i,i,-1%
COc1ccc(NC(=O)c2cc3c(Cl)nc4ccccc4c3s2)cc1OC,?,21µM*,?,i,?,?
NCCOc1ccccc1Cc1ccccc1,?,?,-11%,i,i,-1%
NS(=O)(=O)c1ccc(NC(=O)Nc2ccc(C(F)(F)F)cc2)cc1,?,18µM*,21µM*,i,i,?
Cc1ccnc(Nc2nc(-c3ccc(Cl)cc3)cs2)c1,?,21µM*,5%,i,i,-8%
O=C(CC(C(=O)O)c1cccc(Cl)c1)c1ccccc1 (stereo unspecified),-25%,9%,0%,i,i,-7%
Cc1ccc(-n2nc(-c3ccccc3)c3cnc4cc5c(cc4c32)OCO5)cc1C,-10%,-20%,·,i,i,·
COc1ccc2c(c1)C(=O)Cc1ccccc1O2,-9%,21µM*,16%,i,i,-11%
CCOc1ccc(NC(=O)NC23CC4CC(CC(C4)C2)C3)cc1,21µM*,23µM*,-21%,i,i,-18%
Cc1cccc2c1N(CCOc1ccccc1Cl)C(=O)C2=O,2.6µM*,2.6µM*,8%,i,i,5%
Cc1cccc(N=C(N2CCOCC2)P(=O)(N2CCOCC2)N2CCOCC2)c1,-20%,-10%,3%,i,i,0%[9.24 µM]
CCOC(=O)c1c(C)nsc1NC(=O)C1CCCCC1,-27%,-30%,-15%,i,i,0%
CC(C)C[C@@H](CN1CCC[C@@H]1CN1C(=O)C(=O)NC[C@@H]1Cc1ccccc1)N1C[C@H](Cc2ccc(O)cc2)N(CCc2ccccc2)C(=O)C1=O,?,?,-4%,i,i,1%
SMILES,DT40 TDP1 CPT,DT40 TDP1 no CPT,HT1080 IDH1KD tx,KB-3-1 tox,KB-V1 MDR tox,HT1080-NT tox
OCOCCCn1c(C2CCCN2c2nc(-c3ccc(F)cc3)cs2)nc2cc(Cl)c(N3CCCCC3)cc21 (stereo unspecified),?,?,?,?,?,-11%
O=C(N1CCOCC1)N1CCC(c2nc(-c3ccc(S(=O)(=O)N4CCOCC4)cc3)no2)CC1,?,?,5%,i,i,-4%
O=[N+]([O-])c1cc(-c2nc(-c3ccncc3)no2)ccc1Cl,10µM*,?,-23%,i,i,-23%
COc1ccc(-n2nc3c(c2NC(=O)C2CC(=O)N(c4ccccc4)C2)CS(=O)(=O)C3)cc1 (stereo unspecified),-6%,-4%,11%,?,i,8%
COc1cccc(N2CCN(C(=O)CN(C)S(=O)(=O)c3ccc4c(c3)CCC(=O)N4)CC2)c1,29µM*,18µM*,0%,i,i,-5%
CCc1ccc(-c2cc(C)no2)cc1S(=O)(=O)N1CCN(c2ccccc2)CC1,16µM*,?,?,?,?,?
COc1ccccc1C(=O)NCC1CCN(c2ccc(S(=O)(=O)N3CCOCC3)cc2)CC1,21µM*,23µM*,-24%,i,15µM*,-9%
CC1(C)c2[nH]c3ccccc3c2C[C@@H]2C(=O)N(Cc3ccco3)C(=O)N21,·,·,·,i,i,·
COc1ccc(-n2c(=O)c3c4c(sc3n(Cc3c(F)cccc3Cl)c2=O)CN(C(C)=O)CC4)cc1OC,?,?,·,i,i,·
CCOC(=O)C1CCN(C(=O)COC(=O)/C=C/c2ccc([N+](=O)[O-])cc2)CC1,?,?,0%,i,i,-24%
O=S(=O)(Cc1ccccc1)N(O)c1ccccc1,21µM*,23µM*,2%,i,i,-19%
C=CCNC(=S)NS(=O)(=O)c1cccs1,-1%,-11%,12%,i,i,12%
